The record followed here is publication PMC10726135, “HNF4α isoforms regulate the circadian balance between carbohydrate and lipid metabolism in the liver”.

Over roughly 18,000 sequences, “log2 normalized intensity” has its median near 0.36; the highest 2% begin near 7.3. The entries come from a sample that favours the highest values as a whole.

This assay has as its target T1, HNF4alpha8 (COS-7 nuclear extract) (Homo sapiens, UniProt P41235-5 1-452).
T1 sequence: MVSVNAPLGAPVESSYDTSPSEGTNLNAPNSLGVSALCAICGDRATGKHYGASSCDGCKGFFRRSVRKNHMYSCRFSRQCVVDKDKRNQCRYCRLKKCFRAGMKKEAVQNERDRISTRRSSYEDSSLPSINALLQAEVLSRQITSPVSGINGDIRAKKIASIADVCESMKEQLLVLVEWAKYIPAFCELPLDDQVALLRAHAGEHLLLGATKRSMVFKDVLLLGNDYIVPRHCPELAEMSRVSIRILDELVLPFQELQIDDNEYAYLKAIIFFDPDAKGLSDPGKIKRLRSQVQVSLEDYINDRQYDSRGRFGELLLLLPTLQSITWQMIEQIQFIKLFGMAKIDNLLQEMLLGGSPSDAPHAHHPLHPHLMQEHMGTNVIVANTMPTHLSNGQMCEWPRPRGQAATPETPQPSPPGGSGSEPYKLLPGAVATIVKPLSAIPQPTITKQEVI
Put plainly: protein-binding microarray; COS-7 nuclear extract on double-stranded Agilent 4x180k PBM; binding buffer, salt, pH and temperature not given in the material; high values mean tight binding. Particulars: chain copies: 2; label: 3' end of strand 1 on the slide; dsDNA, one strand shown. The gist of the method:
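Binding signal is the background-corrected, normalized gProcessedSignal calculated by Agilent software. It was measured by applying nuclear extracts of COS-7 cells transiently transfected with a human HNF4α isoform expression vector to a custom Agilent SurePrint G3 4x180k array of ~44,000 double-stranded ~60-nt test sequences in quadruplicate, then imaging bound HNF4α on an Agilent G2565CA scanner at 2-µm resolution.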
With “TGATAGCCATCTGGTGGACTTTGCTCTGCTGCCTAGGGAGATTAGAGTATCGGTCGA”, the binding signal amounted to 8.15 log2 normalized intensity.
Under “CATTTTTCTCTCTTGGACTCTTGGACTCCCGCCTAGGGAGATTAGAGTATCGGTCGA” stands 7.67 log2 normalized intensity; under “TTATCTTGGTGCCTGCAGAGCCTCCCCATTGCCTAGGGAGATTAGAGTATCGGTCGA”, 2.69 log2 normalized intensity.
Under “GATCAAGAGGAAGATCTTTTTGATGACTTTGCCTAGGGAGATTAGAGTATCGGTCGA” stands 0.895 log2 normalized intensity; under “TTGGACTCTGCCACTGGTTTGCACACACCAGCCTAGGGAGATTAGAGTATCGGTCGA”, 1.94 log2 normalized intensity.
As for “GAAACTTATTGTGAACTGGAGCAAAGGTCAGCCTAGGGAGATTAGAGTATCGGTCGA”, the binding signal amounted to 5.97 log2 normalized intensity.
As for “GCCTCCATTAATTAACCTTTGAGCTGGGTGGCCTAGGGAGATTAGAGTATCGGTCGA”, the binding signal is 5.22 log2 normalized intensity.
With “TCAGGAGCCCCACAGAGCAAAGGTCATGCAGCCTAGGGAGATTAGAGTATCGGTCGA”, the binding signal turned out to be 6.34 log2 normalized intensity.
For “CTCTCCCTCCTCTCTGAGCAGTCAAACTGGGCCTAGGGAGATTAGAGTATCGGTCGA” the value was 1.89 log2 normalized intensity.
Under “TGAATATGTACATGGACTTTGAACCAAGATGCCTAGGGAGATTAGAGTATCGGTCGA” stands 8.87 log2 normalized intensity.
For “GGGGAGGGCAGGGTCAGAACCTGCCCATGAGCCTAGGGAGATTAGAGTATCGGTCGA” the value was 0.0112 log2 normalized intensity.
Take “CAAGAATGCAAAGCCCTGGCTGACCTTTAGGCCTAGGGAGATTAGAGTATCGGTCGA”: the binding signal came out at 5.88 log2 normalized intensity.
Under “CAAAGGTCATAATTTGATCCAGTGTGCAAAGCCTAGGGAGATTAGAGTATCGGTCGA” stands 4.08 log2 normalized intensity; under “GGTTCCAGCATGGACTTCACAGCCTGTTAGGCCTAGGGAGATTAGAGTATCGGTCGA”, 0.147 log2 normalized intensity; under “TTACTTTTGCAAGGTTTGTTCTTATCATGCGCCTAGGGAGATTAGAGTATCGGTCGA”, 0.712 log2 normalized intensity.
For “AGATTCTTTCTTCCTTTTGAAAAAGTGAGTGCCTAGGGAGATTAGAGTATCGGTCGA” the value was 0.567 log2 normalized intensity; for “GGTCTGTTTGTGAAACAGTGGGCAATATGAGCCTAGGGAGATTAGAGTATCGGTCGA”, 1.18 log2 normalized intensity; for “ATGAACTTTGACCCACCTACATTGATATTCGCCTAGGGAGATTAGAGTATCGGTCGA”, 5.5 log2 normalized intensity.
Take “GGGCCCAGGGTTCTCTGTGACCTTTGGAAGGCCTAGGGAGATTAGAGTATCGGTCGA”: the binding signal was 9.36 log2 normalized intensity.
Under “CCCCTTCTGTTTCCAGAAATCTGACCTCTGGCCTAGGGAGATTAGAGTATCGGTCGA” stands 5.06 log2 normalized intensity.
Regarding “TTATGCAGACCTTTGCCCTTTGTTTACATAGCCTAGGGAGATTAGAGTATCGGTCGA”, the binding signal was determined as 5.95 log2 normalized intensity.
As to “TCACAGTGTGGGGCAAATCTGAGGTCAAAGGCCTAGGGAGATTAGAGTATCGGTCGA”, the binding signal was determined as 2.51 log2 normalized intensity.
For “CACCTTCTTCCTAGGCAATCCCATGACCTTGCCTAGGGAGATTAGAGTATCGGTCGA”, the binding signal is 3.52 log2 normalized intensity.
For “GTGACTACCTGGTTAAAAGGACAACCTTCGGCCTAGGGAGATTAGAGTATCGGTCGA” the value was -0.397 log2 normalized intensity; for “TTGATATTTATCAAGATGAACTTTGACCCAGCCTAGGGAGATTAGAGTATCGGTCGA”, 11.2 log2 normalized intensity.
Turning to “CATGTTTACTTTTGCAAGGTTTGTTCTTATGCCTAGGGAGATTAGAGTATCGGTCGA”, the binding signal amounted to 1.87 log2 normalized intensity.
Regarding “TATCTGGTTCAAAGGTCATTTCTGCTTGCAGCCTAGGGAGATTAGAGTATCGGTCGA”, the binding signal is 6.43 log2 normalized intensity.
Under “TGATCCAGGGCAAAGGTCATAATTTGATCCGCCTAGGGAGATTAGAGTATCGGTCGA” stands 6.94 log2 normalized intensity; under “AGTGTGGGGTGACTGACTTAACCCTTGCCTGCCTAGGGAGATTAGAGTATCGGTCGA”, 2.27 log2 normalized intensity; under “TACTTTGCTTCCAAGTTATGCAGACCTTTGGCCTAGGGAGATTAGAGTATCGGTCGA”, 2.66 log2 normalized intensity.
For “GAATTCTTGACTTTGGACTTTCAAAAGTTAGCCTAGGGAGATTAGAGTATCGGTCGA” the value was 5.14 log2 normalized intensity; for “CTGATGCCCTTTGGATTTAGGCAGTTTTTGGCCTAGGGAGATTAGAGTATCGGTCGA”, 2.92 log2 normalized intensity; for “AGGATGGGCCATGACCTTTACCCCCATTTGGCCTAGGGAGATTAGAGTATCGGTCGA”, 8.39 log2 normalized intensity.
Under “ACACCTTTTCTAGCTGAGTTGACCTGTGTTGCCTAGGGAGATTAGAGTATCGGTCGA” stands 4.51 log2 normalized intensity.
For the sequence “ACCCAGGTGTGTTGCAACTTTGACTATAGCGCCTAGGGAGATTAGAGTATCGGTCGA”, the binding signal amounted to 0.342 log2 normalized intensity.
As for “CCACTCTTTTTTAGACTTTGACCTCCATATGCCTAGGGAGATTAGAGTATCGGTCGA”, the binding signal worked out at 8.93 log2 normalized intensity.
For “ATGTTAGTCTTGAGTCCCAAAGTCCAAAGGGCCTAGGGAGATTAGAGTATCGGTCGA”, the binding signal amounted to 6.25 log2 normalized intensity.
Take “CCCCTTCTTAACATCAGAAGTTGGACTTTGGCCTAGGGAGATTAGAGTATCGGTCGA”: the binding signal was 8.31 log2 normalized intensity.
For “ACACTTGCCCTTTGCCCTCACTGGTAGAAGGCCTAGGGAGATTAGAGTATCGGTCGA” the value was 5.8 log2 normalized intensity; for “GTTAGAACAAAGTCCAAATTCCTAACTATGGCCTAGGGAGATTAGAGTATCGGTCGA”, 4.38 log2 normalized intensity.
For “CTTCCCAGCTGCTGGTCAAAGGGCATTACTGCCTAGGGAGATTAGAGTATCGGTCGA” the value was 5.83 log2 normalized intensity; for “TCTTGTGGTAATCTCTTTTGTGTTAGAGGGGCCTAGGGAGATTAGAGTATCGGTCGA”, 1.02 log2 normalized intensity.
For “GCCTAAGCAGGGCTAGACTTTAACCCCCTTGCCTAGGGAGATTAGAGTATCGGTCGA” the value was 6.24 log2 normalized intensity.
